# PubChem BioAssay (NCI)
# Compounds without any hit were thinned out: in the full panel of roughly 83,000, 20% have a hit.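 Growth was measured after 48 h exposure to one concentration of compound in 96-well plates. Values under 10 count as active.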 Active and inactive are the calls of the source.
# Test system: CCRF-CEM leukemia
# Experiment: NCI-60 one-dose screen, 48 h (100 = growth as untreated, 0 = no growth, -100 = all killed)
# Conditions: 10 µM unless noted
row,Compound,growth
1,C=C1CC2(OC1=O)C(=O)Nc1ccccc12 (configuration not stated),0.987% (active)
2,Cc1ccc2c(c1)C(=O)/C(=C/c1ccc(OCC(=O)c3ccccc3)cc1)O2,151% (inactive)
3,CCN(C(=O)CN1CCN(c2cc3c(cc2F)c(=O)c(C(=O)O)cn3C2CC2)CC1)c1nc(-c2ccc(OC)cc2)cs1,61.2% (inactive)
4,CS(CCCCN=C=S)=NC(=O)c1c(F)c(F)c(F)c(F)c1F (configuration not stated),36.8% (inactive)
5,Cc1ccccc1CCO,116% (inactive)
6,O=C(O)c1c([N+](=O)[O-])cnc2ccccc12,127% (inactive)
7,CC(=O)C1=C(O)C=C2Oc3c(C(=O)/C=C/c4cc(Cl)cc(Cl)c4)c(O)c(C)c(O)c3[C@]2(C)C1=O,-22% (active)
8,COc1cc(NC(N)=NCC(C)(C)COc2ccc(C(F)(F)F)cc2)cnc1C#N,56% (inactive)
9,CC1=CC(=O)CC(C)(C)[C@@]1(O)/C=C/[C@@H](C)O,104% (inactive)
10,OC(c1cc(-c2ccccc2)nc2ccc(Cl)cc12)C1CCCCN1 (configuration not stated),64.6% (inactive)
11,CCC(=O)OCc1cccc(OC)c1,73.3% (inactive)
12,CCCCCCCCCCCCCC(=O)C(C)N (configuration not stated),60.2% (inactive)
13,CC1=C(C)C(=O)OC([C@](C)(O)[C@]2(O)CC[C@@]3(O)[C@@H]4C[C@H]5O[C@]56CC=CC(=O)[C@]6(C)[C@H]4CC[C@]23COC(=O)c2ccc(C)o2)C1 (some centres not stated),0.17% (active)
14,C=C1CC[C@@H]2[C@](C)(COC(C)=O)[C@H](OC(C)=O)CC[C@@]2(C)[C@@H]1CC(Nc1ccc(S(=O)(=O)Nc2ccc(Cl)nn2)cc1)C1=CCOC1=O (some centres not stated),-10.3% (active)
15,CC(C)[C@H]1COC(=O)N1[C@@H]1C(=O)N([C@@H](CCC(=O)N2CCN(C3CCCC3)CC2)C(=O)N[C@@H]2CCCc3ccccc32)[C@@H]1/C=C/c1cccc(Br)c1,32.8% (inactive)
16,Cc1cc(Cl)ccc1Nc1nc(C(F)(F)F)ccc1C(=O)N/N=C/c1ccc(F)cc1,4.12% (active)
17,Cn1c(=O)c2[nH]c(C(O)C(O)C(O)C(O)CO)nc2n(C)c1=O (configuration not stated),105% (inactive)
18,C(=N\Nc1ccccn1)/c1ccccn1,0.917% (active)
19,COc1cccc(-c2cn3c(ccc4ccccc43)n2)c1,26.6% (inactive)
20,COc1ccc2c(c1)C(=O)/C(=C/c1cccc(OCC(=O)Nc3nc4c(s3)CCCC4)c1)O2,-0.645% (active)
21,c1ccc(-c2nc(N3CCOCC3)c3c4c(sc3n2)CCCCC4)nc1,79.9% (inactive)
22,COc1ccc(-c2cn3c(ccc4ccccc43)n2)cc1,99.2% (inactive)
23,COc1cc(OC)c(/C=C/C(=O)c2c(OC)cc(OC)cc2OC)c(OC)c1,6.27% (active)
24,COc1ccc(-c2cc(-c3ccc(N(C)C)cc3)nc(NC(=O)c3ccncc3)n2)cc1,96.8% (inactive)

# Test system: MOLT-4 leukemia
# Experiment: as above
# Conditions: 10 µM unless noted
row,Compound,growth
1,O=C1/C(=C/c2ccc(F)cc2)CN(C(=O)CCN2CCC(=NO)CC2)C/C1=C\c1ccc(F)cc1,0.0352% (active)
2,CC/C=C\C[C@H](O)C/C=C1/C(=O)C=C[C@@H]1C/C=C\CCCC(N)=O,-13% (active)
3,CC/C=C\C[C@H](F)C/C=C1/C(=O)C=C[C@@H]1C/C=C\CCCC(=O)OC,-23.5% (active)
4,Nc1nc2c(c3ncccc13)C(c1ccc(Cl)c(Cl)c1)Cc1ncccc1-2 (configuration not stated),5.36% (active)
5,Cn1c(=O)c2c(ncn2CC[N+](C)(C)C)n(C)c1=O,104% (inactive)
6,O=C(O)c1cccc2c1-c1ccccc1C2=O,99.4% (inactive)
7,CCOC(=O)C(C#N)C1CCCCC1 (configuration not stated),79.3% (inactive)
8,CCCCNP1(NCCCC)=NP(NCCCC)(NCCCC)=NP(NCCCC)(NCCCC)=NP(NCCCC)(NCCCC)=N1,-38.5% (active)
9,CC(=O)C1=C(O)C=C2Oc3c(C(=O)/C=C/c4cc(C(F)(F)F)cc(C(F)(F)F)c4)c(O)c(C)c(O)c3[C@]2(C)C1=O,-14.1% (active)
10,COc1ccc(OCC(=O)Nc2ccc(-c3nc4ccccc4s3)cc2C)cc1,55.9% (inactive)
11,CCCCCCCCCC(=O)Oc1ccc(/C(=C(/C)c2ccccc2)c2ccc(OCCN3CCCC3)cc2)cc1,2.39% (active)
12,COc1cccc(-c2nc3sccn3c2-c2ccnc(NCCCNS(=O)(=O)c3ccc(Cl)cc3)c2)c1,21.6% (inactive)
13,CC/C=C\C[C@H](O)C/C=C1/C(=O)C=C[C@@H]1C/C=C\CCCC(=O)NC,-14.1% (active)
14,COc1cccc(/C=C\C(=O)c2ccccc2)c1,28.8% (inactive)
15,C=C1CC2(OC1=O)C(=O)Nc1ccccc12 (configuration not stated),18.7% (inactive)
16,Cc1ccc2c(c1)C(=O)/C(=C/c1ccc(OCC(=O)c3ccccc3)cc1)O2,33.2% (inactive)
17,CCN(C(=O)CN1CCN(c2cc3c(cc2F)c(=O)c(C(=O)O)cn3C2CC2)CC1)c1nc(-c2ccc(OC)cc2)cs1,70.6% (inactive)
18,CS(CCCCN=C=S)=NC(=O)c1c(F)c(F)c(F)c(F)c1F (configuration not stated),66.2% (inactive)
19,Cc1ccccc1CCO,111% (inactive)

row,Compound,growth
1,O=C(O)c1c([N+](=O)[O-])cnc2ccccc12,105% (inactive)
2,CC(=O)C1=C(O)C=C2Oc3c(C(=O)/C=C/c4cc(Cl)cc(Cl)c4)c(O)c(C)c(O)c3[C@]2(C)C1=O,-25.3% (active)
3,COc1cc(NC(N)=NCC(C)(C)COc2ccc(C(F)(F)F)cc2)cnc1C#N,15.6% (inactive)
4,CC1=CC(=O)CC(C)(C)[C@@]1(O)/C=C/[C@@H](C)O,108% (inactive)
5,OC(c1cc(-c2ccccc2)nc2ccc(Cl)cc12)C1CCCCN1 (configuration not stated),27.5% (inactive)
6,CCC(=O)OCc1cccc(OC)c1,87.9% (inactive)
7,CCCCCCCCCCCCCC(=O)C(C)N (configuration not stated),46.8% (inactive)
8,CC1=C(C)C(=O)OC([C@](C)(O)[C@]2(O)CC[C@@]3(O)[C@@H]4C[C@H]5O[C@]56CC=CC(=O)[C@]6(C)[C@H]4CC[C@]23COC(=O)c2ccc(C)o2)C1 (some centres not stated),4.89% (active)
9,C=C1CC[C@@H]2[C@](C)(COC(C)=O)[C@H](OC(C)=O)CC[C@@]2(C)[C@@H]1CC(Nc1ccc(S(=O)(=O)Nc2ccc(Cl)nn2)cc1)C1=CCOC1=O (some centres not stated),0.401% (active)
10,CC(C)[C@H]1COC(=O)N1[C@@H]1C(=O)N([C@@H](CCC(=O)N2CCN(C3CCCC3)CC2)C(=O)N[C@@H]2CCCc3ccccc32)[C@@H]1/C=C/c1cccc(Br)c1,17.9% (inactive)
11,Cc1cc(Cl)ccc1Nc1nc(C(F)(F)F)ccc1C(=O)N/N=C/c1ccc(F)cc1,-6.74% (active)
12,Cn1c(=O)c2[nH]c(C(O)C(O)C(O)C(O)CO)nc2n(C)c1=O (configuration not stated),103% (inactive)
13,C(=N\Nc1ccccn1)/c1ccccn1,18.8% (inactive)
14,COc1cccc(-c2cn3c(ccc4ccccc43)n2)c1,48.7% (inactive)
15,COc1ccc2c(c1)C(=O)/C(=C/c1cccc(OCC(=O)Nc3nc4c(s3)CCCC4)c1)O2,-47.8% (active)
16,c1ccc(-c2nc(N3CCOCC3)c3c4c(sc3n2)CCCCC4)nc1,58.9% (inactive)
17,COc1ccc(-c2cn3c(ccc4ccccc43)n2)cc1,113% (inactive)
18,COc1cc(OC)c(/C=C/C(=O)c2c(OC)cc(OC)cc2OC)c(OC)c1,-2.79% (active)
19,COc1ccc(-c2cc(-c3ccc(N(C)C)cc3)nc(NC(=O)c3ccncc3)n2)cc1,111% (inactive)
